For experiment [1], the target named is Estrogen receptor (Homo sapiens) (UniProt P03372). Nature of the experiment: qHTS assay for small molecule agonists of estrogen receptor alpha signaling (AID 588514). Also: nearly all actives have a fitted effect of over 70% in size. Also: potency is read from the fitted curve at half-maximal effect.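 As to activation: 0% = vehicle only and 100% = reference agonist.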 The procedure, abridged: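 Efficacy is expressed against 20 nM 17-beta-estradiol (100%) and DMSO basal (0%); EC50 from Hill equation. Assay: beta-lactamase reporter in ER-alpha-UAS-bla HEK 293 cells, 18 h compound incubation, CCF4 detection.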
Sequence of Estrogen receptor (Homo sapiens) (P03372 whole entry, looked up): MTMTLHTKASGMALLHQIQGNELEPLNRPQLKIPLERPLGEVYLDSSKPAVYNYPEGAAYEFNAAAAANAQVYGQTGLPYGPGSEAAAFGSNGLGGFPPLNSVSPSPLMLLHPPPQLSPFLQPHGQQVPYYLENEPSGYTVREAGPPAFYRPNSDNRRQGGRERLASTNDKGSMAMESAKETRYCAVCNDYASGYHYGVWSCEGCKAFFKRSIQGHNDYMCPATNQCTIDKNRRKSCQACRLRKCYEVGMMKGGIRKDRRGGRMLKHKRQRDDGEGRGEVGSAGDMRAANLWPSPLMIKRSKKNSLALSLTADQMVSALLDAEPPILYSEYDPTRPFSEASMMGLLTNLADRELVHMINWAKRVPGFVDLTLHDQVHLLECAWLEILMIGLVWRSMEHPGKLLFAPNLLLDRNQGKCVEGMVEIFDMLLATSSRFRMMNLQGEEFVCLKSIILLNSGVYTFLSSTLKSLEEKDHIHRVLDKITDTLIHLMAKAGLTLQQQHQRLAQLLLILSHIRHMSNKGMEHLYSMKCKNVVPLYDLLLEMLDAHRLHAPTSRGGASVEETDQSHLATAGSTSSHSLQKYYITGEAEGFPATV
(In qHTS, concentration-response curves come from the screen itself.)

Experiment [2] has as its target Androgen receptor (Homo sapiens) (UniProt P10275). Nature of the experiment: qHTS assay for small molecule agonists of androgen receptor signaling (AID 588515; active = well fitted curve in the direction sought with a large enough effect in the signal ratio, with a control signal flat; the % refers to the signal ratio; also: % is scaled to controls: 0 for no effect and ±100 for the full control effect). As to conditions: AR-UAS-bla HEK293, beta-lactamase ratio, agonist 16 h; stronger effect = higher value. The procedure, abridged:
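Stimulation of an AR-responsive β-lactamase reporter in GripTite HEK293 cells was measured after 16 h compound exposure at 37 °C, via CCF4 fluorescence after 2 h RT. EC50 from Hill fits, normalized to R1881 at 30 nM.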

For experiment [3] the target is unchanged. Nature of the experiment: qHTS assay for small molecule antagonists of androgen receptor signaling (AID 588516; active = well fitted curve in the direction sought with a large enough effect in the signal ratio, with a control signal flat, not every such curve was filed as active; the % refers to the signal ratio; also: % is scaled to controls: 0 for no effect and ±100 for the full control effect). In outline:
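Compounds tested in titration against 10 nM R1881 in AR-responsive bla reporter HEK 293 cells; CCF4 fluorescence (460/530 nm) after 16 h exposure gave IC50 and efficacy.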

For experiment [4], the target named is Bile acid receptor (Homo sapiens) (UniProt Q96RI1). Kind of experiment: qHTS assay for small molecule agonists of farnesoid X receptor signaling (AID 588527).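 Also: series mostly up to about 77 µM; 0% = vehicle basal and 100% = reference agonist.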 Conditions: HEK293T FXR-UAS-bla, beta-lactamase ratio, 16 h; activation: stronger effect = higher value. The procedure, abridged: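 FXR-UAS-bla HEK293T, 10% dialyzed FBS; cpds up to 92 uM titration, 16 h 37 C; CCF4 dye 2 h RT; fluorescence. Normalized to chenodeoxycholic acid 100 uM (100%) and DMSO (0%); Hill fit gives EC50, efficacy.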
Sequence of Bile acid receptor (Homo sapiens) (Q96RI1 whole entry, looked up): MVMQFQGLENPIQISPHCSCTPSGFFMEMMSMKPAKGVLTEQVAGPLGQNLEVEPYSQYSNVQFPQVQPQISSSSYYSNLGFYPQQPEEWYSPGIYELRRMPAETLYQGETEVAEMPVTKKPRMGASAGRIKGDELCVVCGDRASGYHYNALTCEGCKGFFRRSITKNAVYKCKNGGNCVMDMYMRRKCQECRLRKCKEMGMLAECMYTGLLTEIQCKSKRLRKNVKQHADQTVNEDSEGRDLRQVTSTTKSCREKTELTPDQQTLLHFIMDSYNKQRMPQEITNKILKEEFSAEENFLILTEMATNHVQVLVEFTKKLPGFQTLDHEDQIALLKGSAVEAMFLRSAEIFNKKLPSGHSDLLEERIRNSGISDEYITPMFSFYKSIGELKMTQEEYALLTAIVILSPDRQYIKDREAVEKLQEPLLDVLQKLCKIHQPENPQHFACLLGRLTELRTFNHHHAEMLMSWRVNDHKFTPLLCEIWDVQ

Experiment [5] has as its target Glucocorticoid receptor (Homo sapiens) (UniProt P04150). Nature of the experiment: qHTS assay for small molecule antagonists of glucocorticoid receptor signaling (AID 588533; active = well fitted inhibition curve with a large enough effect in the signal ratio, with a control signal flat, not every such curve was filed as active; the % refers to the signal ratio;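 also: cells stimulated with 2 nM dexamethasone as agonist; % is scaled to controls: 0 for no effect and ±100 for the full control effect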). The procedure, abridged: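 Antagonist-mode qHTS: compound titrations added to GRE-bla HeLa cells, then dexamethasone 2 nM final; 18 h, 37 C. CCF4 FRET fluorescence normalized to dexamethasone and DMSO; IC50 from Hill fit.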

A short description of experiment [6]: qHTS assay for small molecule agonists of the antioxidant response element (ARE) signaling pathway (AID 651741; active = well fitted activation curve with a large enough effect in the signal ratio; the % refers to the signal ratio; also: potency is read from the fitted curve at half-maximal effect; as to activation: % of control where 0% means no effect). In outline: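 Reporter: beta-lactamase under ARE, stably in HepG2. Exposure: 16 h, 37 C, compounds delivered in DMSO by pin tool after 5 h cell preincubation. Readout: FRET substrate fluorescence after 2 h at RT.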
Experiment [7] can be described thus: qHTS assay for small molecule activators of the nuclear factor-kappa B (NF-kB) signaling pathway (AID 651749; active = well fitted activation curve with a large enough effect in the signal ratio; the % refers to the signal ratio; also: series mostly up to about 77 µM; % of control where 0% means no effect). Conditions: NF-kB-bla ME-180 cells, beta-lactamase FRET ratio, 16 h; activation: stronger effect = higher value. In outline: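 Human ME-180 cervical cells with an NF-kB-bla construct; compounds added via 23 nL pin transfer, DMSO as vehicle; incubation 16 hr. Reporter activity measured by FRET disruption.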

Experiment [8] deals with Bile acid receptor (Homo sapiens) (UniProt Q96RI1). Nature of the experiment: qHTS assay for small molecule antagonists of farnesoid X receptor signaling (AID 588526). Also: % is scaled to controls: 0 for no effect and ±100 for the full control effect. In outline: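 Concentration-response titrations were fitted to the Hill equation for half-maximal inhibition and maximal response, with data normalised to 50 uM chenodeoxycholic acid and DMSO control wells. Cells: FXR-UAS-bla HEK293T, dialyzed FBS.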

Experiment [9] in a line: qHTS assay for small molecule activators of the human pregnane X receptor (PXR) signaling pathway (AID 720659; call rule not given here; also: 0% is about no effect).
Experiment [10] has as its target Peroxisome proliferator-activated receptor delta (Homo sapiens) (UniProt Q03181). Nature of the experiment: qHTS assay for small molecule antagonists of peroxisome proliferator-activated receptor delta signaling (AID 588535; active = well fitted inhibition curve with a large enough effect in the signal ratio, with a control signal flat, not every such curve was filed as active; the % refers to the signal ratio). In outline:
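Inhibition of PPAR-delta response element-driven beta-lactamase expression is measured in HEK293T cells exposed to a compound titration series for 18 hrs at 37 C. Half-maximal inhibition comes from Hill equation fitting.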

Experiment [11] can be described thus: qHTS assay for small molecule agonists of retinoid X receptor alpha signaling (AID 588544). As to conditions: HEK293T RXRa-UAS-bla, beta-lactamase reporter, 18 h; 530 nm emission.

Values joined by “and” are separate entries in the source; they are usually repeats but may differ in a detail not shown here. Identical values can stand only once. Records with an inconclusive call do not appear. Active and inactive are the calls of the source. Unless noted, calls follow the shape of the full dose curve.

Sequence of Peroxisome proliferator-activated receptor delta (Homo sapiens) (Q03181 whole entry, looked up): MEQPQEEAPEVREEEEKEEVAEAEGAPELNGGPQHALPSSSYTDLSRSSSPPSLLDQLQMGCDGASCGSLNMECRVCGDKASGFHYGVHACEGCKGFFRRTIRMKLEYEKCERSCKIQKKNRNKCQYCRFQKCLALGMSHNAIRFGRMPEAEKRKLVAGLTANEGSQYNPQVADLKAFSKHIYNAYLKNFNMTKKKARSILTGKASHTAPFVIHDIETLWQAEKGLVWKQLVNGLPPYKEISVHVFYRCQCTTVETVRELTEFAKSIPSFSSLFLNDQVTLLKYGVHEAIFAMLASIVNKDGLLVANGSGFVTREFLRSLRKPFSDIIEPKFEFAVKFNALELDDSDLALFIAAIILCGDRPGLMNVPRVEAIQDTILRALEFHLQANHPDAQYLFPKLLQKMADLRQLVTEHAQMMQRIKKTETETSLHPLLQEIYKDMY
Sequence of Androgen receptor (Homo sapiens) (P10275 whole entry, looked up): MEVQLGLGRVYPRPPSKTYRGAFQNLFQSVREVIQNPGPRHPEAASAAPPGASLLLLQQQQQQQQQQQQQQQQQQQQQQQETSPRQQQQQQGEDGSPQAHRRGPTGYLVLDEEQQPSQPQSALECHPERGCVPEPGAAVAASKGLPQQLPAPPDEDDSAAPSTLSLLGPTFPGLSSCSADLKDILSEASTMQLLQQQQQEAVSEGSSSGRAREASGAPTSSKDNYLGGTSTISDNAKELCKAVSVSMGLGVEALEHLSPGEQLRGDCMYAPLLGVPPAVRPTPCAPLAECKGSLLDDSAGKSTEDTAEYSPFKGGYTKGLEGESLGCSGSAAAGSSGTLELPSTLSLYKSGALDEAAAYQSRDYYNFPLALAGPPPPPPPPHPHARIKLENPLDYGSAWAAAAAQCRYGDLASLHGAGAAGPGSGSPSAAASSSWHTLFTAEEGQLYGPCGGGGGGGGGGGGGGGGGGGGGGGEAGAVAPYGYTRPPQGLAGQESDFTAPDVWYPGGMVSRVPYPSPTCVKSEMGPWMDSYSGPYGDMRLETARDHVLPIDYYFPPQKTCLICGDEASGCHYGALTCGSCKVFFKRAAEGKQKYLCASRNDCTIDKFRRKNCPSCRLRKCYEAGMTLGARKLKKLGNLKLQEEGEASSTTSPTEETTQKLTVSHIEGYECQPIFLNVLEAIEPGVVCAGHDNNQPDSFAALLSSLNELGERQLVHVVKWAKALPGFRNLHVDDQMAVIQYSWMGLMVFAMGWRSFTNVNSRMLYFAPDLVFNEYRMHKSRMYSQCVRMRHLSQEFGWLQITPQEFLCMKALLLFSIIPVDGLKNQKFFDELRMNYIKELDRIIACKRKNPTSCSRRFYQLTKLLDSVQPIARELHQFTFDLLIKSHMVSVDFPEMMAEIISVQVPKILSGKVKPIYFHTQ
Sequence of Glucocorticoid receptor (Homo sapiens) (P04150 whole entry, looked up): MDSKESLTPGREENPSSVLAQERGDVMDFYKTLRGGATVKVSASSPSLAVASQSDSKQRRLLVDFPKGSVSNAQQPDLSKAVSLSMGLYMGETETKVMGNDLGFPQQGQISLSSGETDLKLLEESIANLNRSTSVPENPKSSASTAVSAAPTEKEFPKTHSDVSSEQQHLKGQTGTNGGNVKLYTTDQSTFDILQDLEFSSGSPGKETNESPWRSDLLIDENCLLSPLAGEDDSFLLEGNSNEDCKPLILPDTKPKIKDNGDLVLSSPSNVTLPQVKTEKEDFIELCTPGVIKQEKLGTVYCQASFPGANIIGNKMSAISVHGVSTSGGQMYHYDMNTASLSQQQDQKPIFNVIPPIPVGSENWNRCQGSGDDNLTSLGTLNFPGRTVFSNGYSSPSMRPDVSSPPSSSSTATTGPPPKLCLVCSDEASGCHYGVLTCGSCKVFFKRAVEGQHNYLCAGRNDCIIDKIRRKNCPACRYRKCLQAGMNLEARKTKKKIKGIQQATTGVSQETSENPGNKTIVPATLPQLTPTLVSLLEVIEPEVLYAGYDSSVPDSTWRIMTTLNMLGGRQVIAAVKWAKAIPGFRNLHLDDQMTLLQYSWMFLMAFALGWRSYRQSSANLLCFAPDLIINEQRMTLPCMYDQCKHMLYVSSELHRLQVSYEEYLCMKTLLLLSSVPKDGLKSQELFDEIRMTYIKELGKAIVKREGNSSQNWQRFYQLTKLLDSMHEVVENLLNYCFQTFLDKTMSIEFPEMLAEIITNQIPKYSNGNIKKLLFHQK

Take `CNC(=O)Oc1cc(C)c(SC)c(C)c1`: the Potency in [1] is 25.1 µM (active); in experiment [6], 27.3 µM (active). Also, the activation was 1.32% (inactive) in experiment [2], 5.14% (inactive) in [4] and -0.568% (inactive) in [7]. The Potency result in [3] and in experiment [5] was “inactive” throughout.
In the case of `CCOP(=O)(NC(C)C)Oc1ccc(S(C)(=O)=O)c(C)c1` (stereo unspecified), the Potency result in experiment [1], in [3], in [8] and in experiment [6] was “inactive” each time. Besides, the values for the activation in [2], in [4] and in experiment [7] were 6.06% (inactive), -2.2% (inactive) and -0.438% (inactive), respectively.
As to `O=C(O)C1(O)c2ccccc2-c2ccc(Cl)cc21` (stereo unspecified), the Potency result in experiment [1] and in [5] was “inactive” each time. Moreover, the activation in experiment [2] was -1.34% (inactive); in [4], 8.73% (inactive); in experiment [7], 3.02% (inactive). Also, the Potency in [6] is 48.6 µM (active). Besides, in experiment [9], the outcome was inactive.
Take `CCCOc1nn(C(=O)NS(=O)(=O)c2ccccc2C(=O)OC)c(=O)n1C`: the activation in experiment [2] is 9.43% (inactive); in experiment [7], -2.67% (inactive). Besides, the Potency result in experiment [3], in experiment [5], in [10] and in experiment [6] was “inactive” throughout. For the same molecule, the call in experiment [9] was inactive.
As to `CC1=C(C(=O)Nc2ccccc2)SCCO1`, the activation in experiment [2] was -8.15% (inactive); in experiment [4], -5.36% (inactive). The Potency result in experiment [3], in experiment [8], in experiment [5] and in experiment [6] was “inactive” throughout.
Consider `CCCCOC(=O)[C@@H](C)Oc1ccc(Oc2ccc(C#N)cc2F)cc1`, for which the Potency entry in experiment [1] is “inactive”. Moreover, the max response in [11] worked out at 10.2%. For the same molecule, the activation in experiment [7] is 0.919% (inactive). Moreover, in experiment [9], the result was inactive.
`COC(=O)/C=C(\C)OP(=O)(OC)OC`: the Potency entry in experiment [1], in [10] and in [6] was “inactive” throughout. Moreover, the activation in experiment [4] is 7.79% (inactive). In addition, the max response in experiment [11] is -22.9%.
With `O=C(O)C(F)(F)C(F)(F)C(F)(F)C(F)(F)C(F)(F)C(F)(F)C(F)(F)C(F)(F)C(F)(F)F`, the Potency result in experiment [1] and in experiment [5] was “inactive” throughout. Moreover, the max response in experiment [11] was -12.9% and -38.7%. Further, in experiment [7], the activation was 1.39% (inactive) and -1.65% (inactive). Moreover, the molecule was classed as inactive in experiment [9].
For `CN/C(=N\[N+](=O)[O-])NCc1cnc(Cl)s1`, the Potency entry in experiment [1] is “inactive”. Further, in experiment [11], the max response was -16.2%. In experiment [9], the call was inactive.
As to `Cc1nn(-c2cc(NS(C)(=O)=O)c(Cl)cc2Cl)c(=O)n1C(F)F`, in [2], the activation was -3.3% (inactive). The Potency entry in experiment [3], in [10] and in [6] was “inactive” each time. In addition, the max response in experiment [11] was determined as 10.2%.
As to `CC1(C)CON(Cc2ccccc2Cl)C1=O`, the Potency result in [1], in experiment [10] and in experiment [6] was “inactive” in each case. In addition, in experiment [11], the max response was determined as 5.44%.
With `COc1ccc(/C(=C/C(=O)N2CCOCC2)c2ccc(Cl)cc2)cc1OC`, the results for the activation in experiment [2] and in experiment [4] were -2.83% (inactive) and -0.563% (inactive), respectively. Besides, the Potency result in experiment [3], in [5] and in [6] was “inactive” throughout. Further, the max response in experiment [11] turned out to be 28.2%.
Turning to `CCOP(=S)(OCC)SCSP(=S)(OCC)OCC`, the Potency entry in [1], in experiment [5] and in experiment [10] was “inactive” in each case. Besides, the activation in [7] was -2.5% (inactive).
Turning to `Cc1cc(Cl)ccc1O[C@H](C)C(=O)O`, the Potency entry in [1] was “inactive”. Moreover, the activation in experiment [7] is 0.599% (inactive). Moreover, the outcome in experiment [9] was inactive.
Turning to `CCC(C)Nc1c([N+](=O)[O-])cc(C(C)(C)C)cc1[N+](=O)[O-]` (stereo unspecified), the Potency entry in experiment [1] and in experiment [10] was “inactive” in each case. The max response in experiment [11] is -9.41%.
For the molecule `ClCc1ccccc1Cl`, the activation is 1.96% (inactive) in [2] and -0.339% (inactive) in [4]. Further, the Potency entry in experiment [3], in [8] and in [5] was “inactive” throughout. Besides, the max response in [11] was -22.8%. In addition, the outcome in experiment [9] was inactive.
Turning to `CCC(C)(C)c1ccc(O)c(C(C)(C)CC)c1`, the Potency result in experiment [1], in [8] and in experiment [10] was “inactive” each time. Moreover, in experiment [6], the Potency was 61.1 µM (active).
As to `N#CC(CCc1ccc(Cl)cc1)(Cn1cncn1)c1ccccc1` (stereo unspecified), the Potency result in experiment [1] and in experiment [5] was “inactive” in each case. For the same molecule, the Potency in experiment [6] was 68.6 µM (active). In experiment [7], the activation was 2.24% (inactive).
As to `N#CN=C1SCCN1Cc1ccc(Cl)nc1`, the Potency entry in experiment [1], in experiment [10] and in experiment [6] was “inactive” throughout. The max response in [11] worked out at 6.15%. Moreover, the activation in experiment [7] was -0.492% (inactive).
